TSHR antag: blocks TSH signaling through the human TSH receptor; P16473; TSHR-expressing cells, TSH-stimulated cAMP HTRF, 2 h; hits give low values; activity change, negative = inhibition, % at 11.5 µM; 330,000 compounds, 0.2% hits; AID 504810;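 active means activity change below a set negative limit, meaning inhibition stronger than a set level, cut at about -70% in these data; inconclusive means activity change between two set negative limits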
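Antagonism was scored as loss of TSH-driven cAMP in TSHR cells, stimulated with 4nM TSH (EC80) for 2 hours at 37 deg C and detected by homogeneous HTRF competition immunoassay.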
VP16 counter: inhibits Gal4-VP16 luciferase reporter, ROR gamma counter-screen; Potency, µM (titrated, usually from 53.6 µM), actives largely listed as inhibitors; 310,000 compounds, 3.5% hits; AID 2546; Drosophila S2 Gal4-VP16 UAS-luciferase, luminescence, 20 h;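 further: Gal4-VP16 expression switched on by copper sulfate through the metallothionein promoter; nearly all actives have a fitted effect of over 50% in size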
ELG1 repair inh: blocks ELG1-dependent DNA repair in HEK293T cells; AID 504467; 330,000 compounds, 2.3% hits; Potency, µM (highest dose often 46.1 µM), actives largely listed as inhibitors; HEK293T ELG1-luciferase reporter, luminescence, 16 h; DNA damage induced by 5-fluorouridine; further: nearly all actives have a fitted effect of over 55% in size
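DMSO vehicle served as the neutral condition. Each well held 2,000 cells given 5-fluorouridine plus compound; after 16 hr at 37 °C/5% CO2, ONE-Glo was added and luciferase measured 30 min later.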
RORgamma inh: inhibitors of mouse ROR gamma transcriptional activity; Potency, µM (top dose mostly 53.6 µM), usual class: inhibitors; Drosophila S2 Gal4-RORgamma UAS-luciferase reporter, 20 h; 310,000 compounds, 5.4% hits; further: nearly all actives have a fitted effect of over 60% in size
Target sequence (P51450 whole entry, looked up, the tested form may be a part): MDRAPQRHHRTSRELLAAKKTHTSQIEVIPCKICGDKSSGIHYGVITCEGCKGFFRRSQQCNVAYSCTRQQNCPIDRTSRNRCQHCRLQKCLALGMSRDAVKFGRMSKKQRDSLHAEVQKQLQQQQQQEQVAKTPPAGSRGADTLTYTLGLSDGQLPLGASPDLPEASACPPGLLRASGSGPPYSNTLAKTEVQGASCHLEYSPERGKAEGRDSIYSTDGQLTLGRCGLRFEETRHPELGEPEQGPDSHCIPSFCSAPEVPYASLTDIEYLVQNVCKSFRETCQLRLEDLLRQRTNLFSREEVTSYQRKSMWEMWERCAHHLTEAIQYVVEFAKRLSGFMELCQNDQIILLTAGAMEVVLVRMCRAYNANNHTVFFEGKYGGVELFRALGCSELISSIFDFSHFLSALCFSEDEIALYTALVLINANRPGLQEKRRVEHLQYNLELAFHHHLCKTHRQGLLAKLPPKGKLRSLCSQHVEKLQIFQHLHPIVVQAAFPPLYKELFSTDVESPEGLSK
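Compounds are pin-transferred onto Drosophila Schneider cells expressing a copper-inducible Gal4–ROR gamma transactivation domain fusion. After 1 hr, copper sulfate is added to 700 uM final; luciferase is read 20 hr later.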
FBPA coupling cs: counter-screen for Giardia aldolase inhibitors: coupling enzyme system | coupling enzyme system counterscreen, AmpLite Red fluorescence | activity change, negative = inhibition, % at 58.2 µM, hits read low | 290,000 compounds, 0.67% hits; in the data active means activity change below about -30%
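Counterscreen lacking aldolase: glyceraldehyde-3-phosphate coupling-enzyme reagent preincubated 10 min at RT with compound (at 57.5 uM final), then substrate/coupling system with AmpLite Red added; fluorescence read at 525/598 nm after 20 min RT.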
Numbers stand for hits; . = inactive; ? = inconclusive; / = not tested or not shown; [ ] = another dose, or the depositor's remark. Most compounds without a hit are left out; they make up all but 8% or so of the library. Unless noted, the call rests on the fitted dose curve; in most records, active means well fitted curve in the direction sought with a large enough effect; inconclusive means small, poorly fitted or top-dose-only effect, or another doubt; inactive means no such curve, though single readings can be large; an effect the other way counts as inactive or inconclusive.

SMILES | TSHR antag | VP16 counter | ELG1 repair inh | RORgamma inh | FBPA coupling cs
CC(C)C(=O)NC(c1ccccc1)c1cc([N+](=O)[O-])c2cccnc2c1O (stereo not given) | . | ? | ? | 6.31µM | .
CC(C)CC1NC(=O)N(CC(=O)Nc2ccc(OCc3ccccc3)cc2)C1=O (stereo not given) | . | / | . | / | /
Cc1nc([N+](=O)[O-])c(Br)n1CC(=O)c1ccc(F)cc1 | . | .[10 µM] | . | 7.9µM | .
CC1(O)C(=O)C=C2C=C(CCCCOCc3ccccc3)OC=C2C1=O (stereo not given) | / | .[10 µM] | / | .[10 µM] | .
CC1CCN(CCCn2c(=S)[nH]c3c(sc4ccccc43)c2=O)CC1 | . | . | ? | 11.2µM | .
CN(C)c1cc[n+](CC(=O)c2ccc(-c3ccccc3)cc2)cc1 | . | ? | 2.6µM | . | .
Cc1cccc(N2CCN(C(=O)CCCSc3nc4ccccc4[nH]3)CC2)c1C | . | 22µM | ? | ? | .
CN1CCCC2(CCN(C(=O)c3cc(C(F)(F)F)cc(C(F)(F)F)c3)CC2)C1 | / | . | / | . | .
O=C(Nc1sc2c(c1C(=O)O)CCC2)c1ccc(F)cc1 | . | . | . | . | .
CC(C)Oc1ccc(CCC(=O)N/N=C/c2ccc3c(c2)OCO3)cc1 | . | . | . | . | .
COc1cccc(-c2nnc(NC(=O)c3ccc(Cl)s3)o2)c1 | . | 0.22µM | ? | 0.25µM | .
CCOC(=O)Cc1csc(N/N=C\c2cccc(Br)c2)n1 | . | ? | . | 10µM | .
CC1=C(C(=O)O)N2C(=O)[C@@H](NC(=O)[C@@H](N)c3ccc(O)cc3)[C@@H]2SC1 | / | . | / | .[2.98 µM] | .
O=C(N/N=C/c1cc([N+](=O)[O-])ccc1O)c1ccc(COc2ccc3c(c2)CCC3)o1 | . | 1.4µM | 6.5µM | 2.2µM | .
COc1ccc(NC(=O)c2cc(C3CC3)nc3c2cnn3C(C)C)cc1OC | . | / | ? | / | /
Cc1nc(CN(C)C(=O)c2cc(COc3ccc4ncccc4c3)on2)cs1 | . | 6.3µM | ? | ? | .
CCN(CC)CCN1C(=O)C2C(C(=O)Nc3ccc(C(C)C)cc3)C3C=CC2(O3)C1C(=O)NC1CCCCC1 (stereo not given) | . | . | ? | . | .
S=C(NCCc1ccc(Cl)cc1)NCc1ccco1 | . | . | . | 11.2µM | .
CCc1nnc(NC(=O)c2ccc(S(=O)(=O)N3CCCC(C)C3)cc2)s1 (stereo not given) | . | . | . | . | .
O=C(O)c1cccc(COc2ccccc2Cl)c1 | . | 1.12µM | ? | . | .
CCN(CC)c1ccc(/C=N/NC(=O)c2ccc(Br)o2)cc1 | . | ? | ? | ? | .
Cc1onc(-c2ccccc2)c1C(=O)OCC(=O)N1CCN(c2ccccc2)CC1 | . | / | ? | / | /
CS(=O)(=O)c1ccc(C(=O)OCC(=O)NC(=O)C2CCCCC2)cc1[N+](=O)[O-] | ? | ? | ? | 11.2µM | .
O=C(NC(=S)NCCO)c1cn(-c2ccccc2)nc1-c1ccccc1 | . | ? | ? | 10µM | .
O=C(NCCc1ccccc1)C(=O)NC1CCCCC1 | . | . | ? | . | .
SMILES | TSHR antag | VP16 counter | ELG1 repair inh | RORgamma inh | FBPA coupling cs
CC(=O)[C@@H]1[C@@H]2C(=O)N(C3CCCCC3)C(=O)[C@@H]2C2c3ccccc3C=CN21 (stereo not given in full) | . | . | . | . | /
O=C(c1cc(C(F)(F)F)cc(C(F)(F)F)c1)N1CCC2(CC1)CN(Cc1ccccc1)C2 | / | . | / | . | .
COC(=O)c1c(C)[nH]c(C(=O)/C=C/c2cccc(Cl)c2)c1C | . | ? | ? | 8.9µM | .
CCOc1cccc(C(=O)Nc2cccc(-c3nnc(-c4ccc(C)cc4)o3)c2)c1 | . | ? | . | . | .
O=C1c2c(O)cc(O)cc2O[C@H](c2ccc(O)c(O)c2)C1O (stereo not given in full) | / | . | / | . | .
CCNC(=S)NS(=O)(=O)c1ccc(CC)cc1 | . | ? | . | 12.6µM | .
Cc1ccccc1N=C1NC(=O)CC(c2ccccc2)S1 (stereo not given) | . | ? | . | 8.9µM | .
O=C(COC(=O)C1COc2ccccc2O1)Nc1ccccc1OC(F)F (stereo not given) | . | / | . | / | /
Cc1ccc(SCCc2cc[n+](CC(=O)c3ccccc3)cc2)cc1 | . | . | ? | . | .
CCOC(=O)CN1C(=O)C(=O)c2cccc(C)c21 | . | . | . | . | -48
CN(CC(=O)Nc1ccc(Cl)cc1)C(=O)Cn1[nH]c(=O)c2ccccc2c1=O | . | / | . | / | /
Cc1ccc(C2CN(CCC(N)=O)C(=O)CO2)cc1 (stereo not given) | . | / | . | / | /
CN1CCN(C(=S)NC(=O)/C=C/c2cccc3ccccc23)CC1 | . | 3.16µM | . | 1µM | .
Oc1cccc2ccc[n+](CC(O)Cn3c4ccccc4c4ccccc43)c12 (stereo not given) | . | 22.4µM | . | . | .
CCCC(=O)NC(Nc1cc(C(F)(F)F)ccc1Cl)C(Cl)(Cl)Cl (stereo not given) | . | 10µM | . | ? | .
Cc1cc(OCC(=O)N2CCC(C(=O)O)CC2)c2c(C)c(C)c(=O)oc2c1 | . | . | ? | . | .
O=C(Nc1nnc(-c2ccco2)o1)c1ccc(Cl)s1 | . | 0.63µM | . | 2µM | /
O=C(CN1CCCCC1)NC(=O)NC1CCCCC1 | . | / | ? | / | /
CC1(C)CC(=O)C(C2C3=C(CC(C)(C)CC3=O)Oc3c(Br)cc(Br)cc32)=C(O)C1 (stereo not given) | . | ? | . | ? | .
CCOC(=O)c1sc(N/N=C/c2ccccc2)nc1C | . | ? | ? | ? | .
Oc1c(C(Nc2ccccn2)c2cccnc2)cc(Cl)c2cccnc12 (stereo not given) | . | 4.47µM | . | 3.98µM | .
CC(C)(C)Cn1nc(-c2ccc(Cl)cc2)c2c(N)ncnc21 | / | . | / | . | .
O=C1CC(Sc2ncccn2)C(=O)N1c1ccccc1 (stereo not given) | . | . | . | ? | .
CCOc1cc(-c2nccc3cc(OC)c(OC)cc23)cc(OCC)c1OCC | . | 5.62µM | 14.6µM | 8.91µM | .
S=c1[nH]cc(-c2ccc(Cl)cc2)n1Cc1ccccc1 | . | 2.82µM | . | 2.51µM | .
SMILES | TSHR antag | VP16 counter | ELG1 repair inh | RORgamma inh | FBPA coupling cs
CC(=O)Nc1ccc2nc(NC(=O)c3ccc([N+](=O)[O-])o3)sc2c1 | . | 10µM | 20.6µM | ? | .
O=C(NC(=S)N1CCOCC1)c1cn(-c2ccccc2)nc1-c1ccccc1 | . | / | 18µM | / | /
O=C(NNc1ccccc1[N+](=O)[O-])Nc1ccccc1 | . | . | . | . | .
Cn1cc(CN2CCC(n3nccc3NC(=O)CCOc3ccccc3)CC2)cn1 | . | . | . | . | .
CCCC1NC(C(=O)O)Cc2c1[nH]c1ccccc21 (stereo not given) | . | . | . | . | .
Clc1ccc(Nc2ncnc3ccc(Br)cc23)cc1 | . | . | ? | . | .
